# Results as given in PubChem BioAssay AID504465 (National Center for Advancing Translational Sciences (NCATS), 2011).
# Out of some 2,100 compounds screened, about 210 (10%) were called active. Not shown: some 53% with an inconclusive outcome. The list shows a part of the results. Unmarked numbers belong to inactive results. The call rests on the fitted dose curve; in most records, active means well fitted inhibition curve with a large enough effect; inconclusive means small, poorly fitted or top-dose-only effect, or effect the other way; inactive means no such curve, though single readings can be large or run the other way.
# Test: IN Cell qHTS Assay for Inhibitors of the mTORC1 Signaling Pathway in MEF (Tsc2-/-, p53-/-) Cells: Sytravon; further: nearly all actives have a fitted effect of over 60% in size;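 on activity, negative = inhibition: plate controls were DMSO wells for no effect and 7.5 nM rapamycin full pathway inhibition for full effect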
# Conditions: phospho-rpS6 immunofluorescence, 24 h; series mostly up to 38.3 µM; activity, negative = inhibition: at the top concentration
# How it was run: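 Tsc2-/-, p53-/- MEFs (empty-vector) treated with compound 24 h at 37 degree Celsius, then fixed and stained for phospho-rpS6 Ser235/236 (Alexa-488) plus Hoechst. Reported as % positive cells, thresholds set against 7.5 nM rapamycin and DMSO wells.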
# Potency means the concentration at half of the fitted maximal effect.
SMILES,"activity, negative = inhibition [%]",Potency
Cc1ccc(NC(=O)CCS(=O)(=O)c2ccc3nc(C)sc3c2)cc1,-26,–
O=C(NCc1ccco1)C1CCN(C(=O)N2CCOc3ccc(Cl)cc32)CC1,-11.2,–
O=C(Cn1c(=O)c2ccccc2n(CC(=O)Nc2ccc(Cl)cc2)c1=O)NCCc1ccccc1,–,14.7 µM (active)
COc1ccc(NC(=O)c2sc3nc(-c4ccc(OC)cc4)cc(C(F)(F)F)c3c2N)cc1,15.3,–
Cc1ccccc1C(=O)N1CCN(CCc2ccccn2)CC1,-21.4,–
CCOc1ccc(Nc2nc(N)c(C(=O)c3ccccc3Cl)s2)cc1,1.3,–
Cc1ccccc1OCc1cc(=O)n2c(-c3ccccc3)csc2n1,7.14,–
CCc1ccc(CNC(=O)Cn2nc(-c3ccc(C)cc3)ccc2=O)cc1,6.25,–
CCc1ccc(N=C2NC(=O)CC(C(=O)Nc3ccc(OC)cc3)S2)cc1 (configuration not stated),15.4,–
CCC(=O)N1CCc2cc(Br)cc(S(=O)(=O)N3CCCC(C(=O)Nc4ccc(CC)cc4)C3)c21 (configuration not stated),-0.347,–
COc1ccc(-n2c(SCCC(C)C)nc3sc4c(c3c2=O)CC(C(C)C)OC4)cc1 (configuration not stated),8.33,–
O=C(CCCn1c(=O)c2ccccc2n(Cc2cccc(Cl)c2)c1=O)NCCc1ccc(Cl)cc1,-14.3,–
CCCN1C(=O)C(Cc2nc3ccccc3c(=O)n2CC)c2cc(Br)ccc21 (configuration not stated),-26,–
COc1ccc(NC2=C(c3ccc(C(F)(F)F)cc3)C(=O)c3ccccc32)cc1,16.1,–
CCCc1ccc(C2Sc3ccccc3NC3=C2C(=O)c2ccccc23)cc1 (configuration not stated),-13.1,–
CCOC(=O)c1cc(S(=O)(=O)NCc2ccc(OC)cc2)[nH]n1,-9.55,–
CCCN(CCC)CCCNC(=O)C1CCN(c2nc3ccc(CC)cc3s2)CC1,–,6.56 µM (active)
O=C(NCCSc1c(-c2ccc(F)cc2)[nH]c2ccccc12)c1ccc(S(=O)(=O)N2CCOCC2)cc1,4.61,–
Cc1nn(C)c2c1c(C(F)(F)F)cc(=O)n2CC(=O)N1CCC(C)CC1,-0.547,–
CCOc1cccc(NC(=O)CSc2ncc(-c3ccc(Cl)cc3)[nH]2)c1,16.1,–
Cc1cccc(N2CCN(c3ncnc4c3nc3n4CCCCC3)CC2C)c1 (configuration not stated),–,14.7 µM (active)
Cc1cc(C)c2c(NC(=O)c3ccccc3Cl)c(C(=O)Nc3ccc(C)c(C)c3)sc2n1,–,1.65 µM (active)
Cc1cccc(OCC(=O)Nc2ccccc2OCc2cc(=O)n3ccccc3n2)c1,-6.25,–
Cc1ccc(C)c(CN2CCC(CNC(=O)Nc3ccc(Br)cc3F)CC2)c1,–,14.7 µM (active)
COc1ccc(CCNC(=O)c2ccc3c(c2)N=C(C)c2cc(C)ccc2S3)cc1OC,-12,–
COc1ccc(-n2nc3c(N4CCCC(C(=O)NCc5ccccc5C)C4)nnc(C)c3c2C)cc1 (configuration not stated),–,5.85 µM (active)
Cc1c2cnn(CC(=O)NCc3ccccc3)c(=O)c2c(C)n1Cc1cccc(Cl)c1,-19.8,–
